Screening data (PubChem)
Shown are actives, neighbours in structure and some others; about 12% of the full set was active somewhere.
Sfp PPTase inh: blocks B. subtilis Sfp PPTase activity | Q9F4F7 | Biochemical Sfp PPTase activity, qHTS | Potency, µM, hits mostly inhibitors | 310,000 tested, 3.5% active;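 also: the enzyme is Sfp with the accession as filed and its product quenches rhodamine fluorescence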
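Reaction rates are the 30-min fluorescence difference (ex 525, em 598 nm) in wells containing 15 nM Sfp, 5 uM rhodamine-CoA and 12.5 uM BHQ-2-YbbR at pH 7.6 with 10 mM MgCl2.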
PLK1 PBD block: blocks phosphopeptide binding to human PLK1 polo-box domain; P53350; Plk1 PBD binding of FITC phosphopeptide, fluorescence polarization; Potency, µM, actives largely listed as inhibitors; 360,000 tested, 2.8% active; AID 720504; also: series mostly up to about 57 µM; nearly all actives have a fitted effect of over 65% in size
VP16 counter: counter-screen for ROR gamma inhibitors: Gal4-VP16 reporter; Drosophila S2 Gal4-VP16 UAS-luciferase, luminescence, 20 h; Potency, µM (highest dose often 53.6 µM), hits mostly inhibitors; 310,000 tested, 3.5% active;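 also: Gal4-VP16 expression switched on by copper sulfate through the metallothionein promoter; nearly all actives have a fitted effect of over 50% in size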
RORg inh: ROR gamma (mouse) transcription inhibition; 310,000 tested, 5.4% active; P51450; Drosophila S2 Gal4-RORgamma UAS-luciferase reporter, 20 h; Potency, µM (series often up to 53.6 µM), most hits filed as inhibitors; also: nearly all actives have a fitted effect of over 60% in size
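Schneider cells (Drosophila), stable Gal4 DBD–ROR gamma + UAS-luc; 1 hr cmpd preincubation; Cu2+ induction 700 uM final; 20 hr ambient; luminescence.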
ALDH1A1 inh: ALDH1A1 (human) enzyme inhibition | Purified ALDH1A1, NADH fluorescence, propionaldehyde substrate | Potency, µM (highest dose often 75.3 µM), hits mostly inhibitors | P00352 | 220,000 tested, 7.3% active; active = well fitted inhibition curve with a large enough effect, not every such curve was filed as active; inconclusive = small, poorly fitted or top-dose-only effect, or another doubt; inactive = no such curve, though single readings can be large or run the other way
Target sequence (P00352 whole entry, looked up): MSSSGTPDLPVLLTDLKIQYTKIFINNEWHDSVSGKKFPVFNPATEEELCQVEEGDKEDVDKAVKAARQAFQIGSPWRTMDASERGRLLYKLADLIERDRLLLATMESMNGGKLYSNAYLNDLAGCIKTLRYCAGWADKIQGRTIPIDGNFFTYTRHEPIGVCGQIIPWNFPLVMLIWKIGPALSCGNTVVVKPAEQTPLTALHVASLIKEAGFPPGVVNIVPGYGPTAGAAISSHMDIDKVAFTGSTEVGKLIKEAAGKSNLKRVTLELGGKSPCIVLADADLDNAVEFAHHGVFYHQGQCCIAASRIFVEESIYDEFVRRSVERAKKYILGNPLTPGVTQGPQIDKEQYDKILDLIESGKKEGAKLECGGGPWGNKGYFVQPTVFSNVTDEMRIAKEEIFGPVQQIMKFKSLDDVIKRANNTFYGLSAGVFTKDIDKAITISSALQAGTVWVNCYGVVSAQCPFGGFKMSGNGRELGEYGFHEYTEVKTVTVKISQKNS
Numbers stand for hits; – = inactive; ? = inconclusive; · = not tested or not shown; [ ] = another dose, or the depositor's remark. Unless noted, calls follow the shape of the dose curve; as a rule, active = well fitted curve in the direction sought with a large enough effect; inconclusive = small, poorly fitted or top-dose-only effect, or another doubt; inactive = no such curve, though single readings can be large; an effect the other way counts as inactive or inconclusive.

SMILES | Sfp PPTase inh | PLK1 PBD block | VP16 counter | RORg inh | ALDH1A1 inh
CNC(=O)[C@H]1O[C@@H](n2cnc3c(NCc4ccc(N)cc4)ncnc32)[C@H](O)[C@H]1O | · | · | · | · | –
CC(C)(C)OC(=O)[C@H](Cc1ccccc1)NC(=O)c1ncn2c1c(=O)[nH]c1ccc(Br)cc12 | · | – | · | · | ·
CS(=O)(=O)N1CCC(c2noc(-c3ccc(C(F)(F)F)cc3)n2)CC1 | – | – | 10µM | ? | –
CC(=O)n1cc([C@@H]2C=C(C(=O)N3CCN(Cc4ccc5c(c4)OCO5)CC3)O[C@H](OCCCCO)C2)c2ccccc21 | – | – | – | – | –
O=C(CSc1nnc(CNc2ccccc2)o1)N1CCCc2ccccc21 | – | – | – | – | 8.9µM
c1csc(-c2nc3ccccc3[nH]2)c1 | – | – | – | – | ?
Cc1cn([C@H]2C[C@H](O)[C@@H](CNC=O)O2)c(=O)[nH]c1=O | · | – | · | · | ·
COc1ccccc1/C=C/C=N/n1c(-c2cc(-c3ccccc3)n[nH]2)n[nH]c1=S | – | – | – | ? | ?
COc1ccc(CNc2ncncc2-c2ccc(C(=O)N(C)C)cc2)c(OC)c1 | ? | · | – | – | –
O=C(O)c1cc(N(Cc2ccccc2O)Cc2cc(O)ccc2O)ccc1O | 17.8µM | · | – | – | ?
Cc1ccc(/C=N/NC(=O)c2ccc(-n3cccc3)cc2)o1 | – | – | ? | 18µM | ·
CN(C)/C=N/C(=S)Nc1ccc(Cl)c(Cl)c1 | – | 23.8µM | 3.16µM | 1.78µM | –
CCC(c1nnnn1CCOC)N(Cc1cc2cc(C)c(C)cc2[nH]c1=O)CC1CCCO1 (stereo not given) | ? | – | – | – | –
C[C@@H]1CN([C@H](C)CO)S(=O)(=O)c2ccc(C#CCN(C)C)cc2O[C@@H]1CN(C)Cc1ccccc1F | · | – | · | · | ·
O=[N+]([O-])c1cc2c(cc1/C=N/NS(=O)(=O)c1ccc(Br)cc1)OCO2 | – | ? | – | – | 3.16µM
COc1ccc(-c2nc3ccc(C(=O)NCCCN4CCOCC4)cc3nc2-c2ccc(OC)cc2)cc1 | 56µM | – | ? | ? | ·
O=c1cc(O)c(Cl)c[nH]1 | – | · | – | – | ·
Cc1ccccc1-c1cncnc1Nc1ccccc1 | – | · | – | – | –
Cc1ccc(O)c(C=Nc2ccc3[nH]ncc3c2)c1 | – | – | ? | – | ?
COC(=O)[C@@]1(Cc2ccc(F)cc2)[C@@H]2C(=CC(=O)[C@H]2CC(=O)C(=O)N(C)C)CN1C(=O)c1ccccc1 | – | · | ? | ? | –
COc1cc([C@@H]2Oc3cc(C4Oc5cc(O)cc(O)c5C(=O)[C@H]4O)ccc3O[C@H]2CO)ccc1O (stereo not given in full) | · | – | · | · | ·
CCNc1ncc2nc(-c3ccc(F)cc3)c(=O)n(C)c2n1 | – | · | – | – | ?
CCC(=O)Nc1cccc(-c2ccc(N3CCCCC3)nn2)c1 | – | – | 2.8µM | 2.5µM | ·
COc1cc(C2NC(=S)NC(C)=C2C(=O)c2ccccc2)ccc1O (stereo not given) | – | – | – | – | ?
CCC(=O)Nc1cccc(-c2ccc(N3CCN(C)CC3)nn2)c1 | – | – | ? | 14µM | ·
SMILES | Sfp PPTase inh | PLK1 PBD block | VP16 counter | RORg inh | ALDH1A1 inh
CC(NS(=O)(=O)c1cc2c3c(c1)CCN3C(=O)CC2)c1ccccc1 (stereo not given) | · | – | · | · | ·
CC1(C(=O)NS(=O)(=O)Cc2ccccc2C(F)(F)F)CCN1C(=O)c1ccco1 (stereo not given) | · | – | · | · | ·
CSc1ccccc1NC(=O)CN(C)CC(=O)NCc1ccccc1 | – | – | – | – | 0.2µM
Cc1cc(O)ccc1Nc1nc(-c2sc(N)nc2C)cs1 | – | ? | – | – | 8.9µM
C=CCn1c(Cc2ccccc2)n[nH]c1=S | – | – | ? | 7.1µM | –
CCCOc1ccc(N2C(=O)CC(N3CCCC(C(=O)N4CCCC4)C3)C2=O)cc1 (stereo not given) | – | – | – | – | 17.8µM
CCN(CC)S(=O)(=O)c1ccc(Oc2ccccc2)c(N)c1 | – | – | – | – | –
COc1nc(C)ccc1-c1noc(-c2cccnc2)n1 | – | – | – | 14µM | ·
COCCCNC(=O)c1ccc2c(=O)n(Cc3ccc(Cl)cc3)c(=S)[nH]c2c1 | – | – | ? | 18µM | ·
C/C(=N\[N+](C)(C)C)c1ccc(C)c(C)c1 | · | · | · | · | –[13.5 µM]
COc1cc(/C=N/Nc2ncc(C(F)(F)F)cc2Cl)cc(OC)c1OC | – | – | 20µM | ? | –
O=C1c2ccccc2-c2cccnc21 | – | – | ? | ? | ·
CC(C)(C)n1nnnc1CN1CCC(NC(=O)NC2CCCCC2)CC1 | – | – | – | – | –
CC[C@H](C)N(C)C(=O)c1cc2ccccc2c(-c2ccccc2Cl)n1 | – | · | – | – | –
O=C(N/N=C/c1ccccn1)c1ccc(Br)cc1 | ? | – | 3.2µM | 6.3µM | ?
CNc1nc(-c2ccc3c(c2)CCN3C(=O)c2ccccc2F)c(C)s1 | 22µM | – | – | – | 11µM
N#Cc1ccc(CC(C(=O)O)N2Cc3ccccc3C2=O)cc1 (stereo not given) | – | – | – | – | ·
Cc1nc2ccccc2n1Cc1ccccc1Br | – | – | 12.6µM | ? | ·
Cc1cc(/C=C/c2ccc3cc(N(C)C)ccc3[n+]2C)c(C)n1-c1ccccc1 | – | · | – | 4.5µM | –
O=C(O)CCc1ccc(-c2cccs2)n1NC(=O)c1ccccc1Br | ? | – | –[0.365 µM] | – | –
Cc1cc(C)n(Cc2n[nH]c(=S)n2Cc2ccccc2)n1 | – | – | ? | 11µM | –
C(=N\NC1=Nc2cccc3cccc1c23)/c1ccccn1 | 44.7µM | – | · | 0.0398µM | –
O=c1c(CCc2ccccc2)nc2cnc(N3CCNCC3)nc2n1-c1ccccc1 | – | · | – | – | ?
Cc1ccccc1-n1nnnc1SC1CCOC1=O (stereo not given) | – | – | – | – | 11.2µM
CCOC(=O)c1ccc2c(c1)nc(-c1ccc(F)cc1)c1nccn12 | – | – | – | – | ?
SMILES | Sfp PPTase inh | PLK1 PBD block | VP16 counter | RORg inh | ALDH1A1 inh
COc1ccc(/C([O-])=C(/C(=S)Nc2ccc(C)c(C)c2)n2c[n+](C)c3ccccc32)cc1OC | 45µM | ? | – | ? | ?
CC1CCCCN1C(=O)C1CC(c2ccc(F)cc2)=NO1 (stereo not given) | – | – | – | ? | 0.316µM
CCCCCCn1cnc2c(oc3nc4c(cc32)CCCC4)c1=O | – | – | – | ? | 3.55µM
COc1cccc(NC(=O)c2cc3ccccc3oc2=O)c1 | – | – | 10µM | 6.3µM | ·
Cc1nc([N+](=O)[O-])c(Br)n1Cc1ccc(Cl)c(Cl)c1 | – | ? | ? | 7.1µM | –
CCOc1ccc(C(=O)NC(=S)Nc2ccccc2N2CCC(C)CC2)cc1[N+](=O)[O-] | – | – | 3.2µM | 1µM | ?
CCOC(=S)N/C(=N\S(=O)(=O)c1ccc(C)cc1)c1ccccc1 | 22.4µM | 23.8µM | –[0.365 µM] | – | 14.1µM
COc1ccc(/C=N/NC(=O)CN(c2ccc(OC)cc2)S(=O)(=O)c2ccccc2)cc1 | – | 27µM | – | – | –
COc1ccc(NC(=O)c2cc(C3CCCCN3S(=O)(=O)c3ccccc3)on2)c(C)c1 (stereo not given) | · | – | · | · | ·
COc1ccc(/C(C)=N/NC(=O)c2ccc(N(C)C)cc2)cc1 | – | – | – | – | –
